Where “and” joins values, the source holds several entries; their conditions need not be identical. Identical values can stand only once. Inconclusive results are not listed. Where a structure was tested more than once in an assay, its records may differ in their call. Calls of active or inactive are those of the source. Unless noted, calls follow the shape of the dose curve; as a rule, active = well fitted curve in the direction sought with a large enough effect in the repeat runs; inconclusive = weak or mixed curves; inactive = no such curve, though single readings can be large; an effect the other way counts as inactive or inconclusive.
How the values were obtained:
[1] = qHTS assay to identify small molecule antagonists of the thyroid receptor (TR) signaling pathway - cell viability counter screen (AID 743064); also: nearly all actives have a fitted effect of over 50% in size; also: potency is read from the fitted curve at half-maximal effect
Outline: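 In-well cytotoxicity read by CellTiter-Fluor (30 min, 37 C) following 23.5 h exposure of GH3 cells bearing a TRE-luciferase sensor. Compounds were added alongside 1 nM (final) T3 to drive TR transactivation.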

[2] = qHTS assay to identify small molecule antagonists of the thyroid receptor (TR) signaling pathway (AID 743065); also: nearly all actives have a fitted effect of over 55% in size; also: potency is read from the fitted curve at half-maximal effect
Outline: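 Antagonism measured as loss of luciferase signal in GH3 cells stably carrying a TRE-luciferase reporter, co-treated with compound and T3 (1 nM final) for 23.5 h at 37 C. Viability was read in the same well by CellTiter-Fluor.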

[3] = tested on: thyroid hormone receptor (rat, GH3 cells); assay: qHTS assay to identify small molecule agonists of the thyroid receptor (TR) signaling pathway (AID 743066; calls by dose curve)
[4] = qHTS assay to identify small molecule antagonists of the estrogen receptor alpha (ER-alpha) signaling pathway - cell viability counter screen (AID 743074; calls by dose curve; also: nearly all actives have a fitted effect of over 45% in size)
[5] = qHTS assay to identify small molecule antagonists of the estrogen receptor alpha (ER-alpha) signaling pathway using the BG1 cell line - cell viability counter screen (AID 743081);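 also: compound given together with 17beta-estradiol as the ER stimulus; nearly all actives have a fitted effect of over 45% in size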
Aromatase (Homo sapiens) = Aromatase (Homo sapiens) (UniProt P11511); assay: qHTS assay to identify aromatase inhibitors (AID 743083); also: nearly all actives have a fitted effect of over 55% in size; also: potency is read from the fitted curve at half-maximal effect
Aromatase (Homo sapiens), sequence (P11511 whole entry, looked up): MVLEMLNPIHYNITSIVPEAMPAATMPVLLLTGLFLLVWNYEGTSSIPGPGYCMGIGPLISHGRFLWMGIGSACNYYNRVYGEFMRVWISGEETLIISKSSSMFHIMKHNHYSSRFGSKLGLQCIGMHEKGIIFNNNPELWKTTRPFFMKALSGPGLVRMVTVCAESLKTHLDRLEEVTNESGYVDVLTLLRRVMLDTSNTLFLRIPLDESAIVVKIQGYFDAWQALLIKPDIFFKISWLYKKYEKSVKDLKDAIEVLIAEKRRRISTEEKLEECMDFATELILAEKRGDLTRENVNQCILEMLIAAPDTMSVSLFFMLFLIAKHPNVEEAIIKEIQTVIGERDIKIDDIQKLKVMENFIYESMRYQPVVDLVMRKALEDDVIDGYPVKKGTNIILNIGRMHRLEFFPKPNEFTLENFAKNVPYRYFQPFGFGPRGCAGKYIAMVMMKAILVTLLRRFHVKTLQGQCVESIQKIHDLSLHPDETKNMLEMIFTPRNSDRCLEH

[6] = qHTS assay to identify aromatase inhibitors - cell viability counter screen (AID 743084);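 also: cells stimulated with testosterone during compound exposure; nearly all actives have a fitted effect of over 55% in size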; also: potency is read from the fitted curve at half-maximal effect
[7] = target: Aryl hydrocarbon receptor (Homo sapiens) (UniProt P35869); assay: qHTS assay to identify small molecule that activate the aryl hydrocarbon receptor (AhR) signaling pathway (AID 743085);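 also: HG2L7.5c1 human HepG2 liver cells with stably integrated DRE-driven firefly reporter; nearly all actives have a fitted effect of over 15% in size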
Aryl hydrocarbon receptor (Homo sapiens), sequence (P35869 whole entry, looked up): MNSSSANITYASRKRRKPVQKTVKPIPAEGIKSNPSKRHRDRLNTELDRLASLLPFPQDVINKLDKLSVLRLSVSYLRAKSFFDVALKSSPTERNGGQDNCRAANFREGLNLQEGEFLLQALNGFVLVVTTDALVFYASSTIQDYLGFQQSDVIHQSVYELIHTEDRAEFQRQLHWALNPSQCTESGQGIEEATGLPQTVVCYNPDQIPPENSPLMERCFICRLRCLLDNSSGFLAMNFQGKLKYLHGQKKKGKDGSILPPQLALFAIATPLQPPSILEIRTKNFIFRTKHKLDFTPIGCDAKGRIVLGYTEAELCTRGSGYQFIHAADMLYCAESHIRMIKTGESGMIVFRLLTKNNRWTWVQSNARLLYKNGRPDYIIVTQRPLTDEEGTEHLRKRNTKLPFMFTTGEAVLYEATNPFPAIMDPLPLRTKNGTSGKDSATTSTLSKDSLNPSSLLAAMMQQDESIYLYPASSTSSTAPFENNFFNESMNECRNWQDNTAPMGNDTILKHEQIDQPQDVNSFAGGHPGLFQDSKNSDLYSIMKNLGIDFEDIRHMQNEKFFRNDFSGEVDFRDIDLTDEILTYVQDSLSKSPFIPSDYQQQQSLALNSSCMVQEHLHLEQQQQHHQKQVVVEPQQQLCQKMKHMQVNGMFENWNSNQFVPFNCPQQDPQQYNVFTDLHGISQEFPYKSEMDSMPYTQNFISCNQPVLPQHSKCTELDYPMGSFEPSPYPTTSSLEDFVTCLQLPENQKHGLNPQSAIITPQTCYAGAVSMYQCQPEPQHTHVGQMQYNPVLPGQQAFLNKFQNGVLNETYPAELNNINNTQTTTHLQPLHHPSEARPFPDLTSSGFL
Outline: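 Luminescence (ONE-Glo) from a dioxin-responsive-element luciferase reporter in HG2L7.5c1 HepG2 cells after 24 hr compound exposure at 37C; viability measured by CellTiter-Fluor fluorescence beforehand.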

[8] = qHTS assay to identify small molecule that activate the aryl hydrocarbon receptor (AhR) signaling pathway - cell viability counter screen (AID 743086);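 also: HepG2 liver cells carrying the AhR DRE luciferase reporter; nearly all actives have a fitted effect of over 45% in size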
Outline: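 Cytotoxicity counter screen: CellTiter-Fluor signal (30 min, 37 C) in 4000 HepG2 cells/well carrying the DRE-luciferase reporter, following 24 h compound exposure at 37 C.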

[9] = target: Peroxisome proliferator-activated receptor gamma (Homo sapiens) (UniProt P37231); assay: qHTS assay to identify small molecule agonists of the peroxisome proliferator-activated receptor gamma (PPARg) signaling pathway (AID 743094; active = well fitted activation curve with a large enough effect in the signal ratio in the repeat runs, not every such curve was filed as active; the % refers to the signal ratio)
Peroxisome proliferator-activated receptor gamma (Homo sapiens), sequence (P37231 whole entry, looked up): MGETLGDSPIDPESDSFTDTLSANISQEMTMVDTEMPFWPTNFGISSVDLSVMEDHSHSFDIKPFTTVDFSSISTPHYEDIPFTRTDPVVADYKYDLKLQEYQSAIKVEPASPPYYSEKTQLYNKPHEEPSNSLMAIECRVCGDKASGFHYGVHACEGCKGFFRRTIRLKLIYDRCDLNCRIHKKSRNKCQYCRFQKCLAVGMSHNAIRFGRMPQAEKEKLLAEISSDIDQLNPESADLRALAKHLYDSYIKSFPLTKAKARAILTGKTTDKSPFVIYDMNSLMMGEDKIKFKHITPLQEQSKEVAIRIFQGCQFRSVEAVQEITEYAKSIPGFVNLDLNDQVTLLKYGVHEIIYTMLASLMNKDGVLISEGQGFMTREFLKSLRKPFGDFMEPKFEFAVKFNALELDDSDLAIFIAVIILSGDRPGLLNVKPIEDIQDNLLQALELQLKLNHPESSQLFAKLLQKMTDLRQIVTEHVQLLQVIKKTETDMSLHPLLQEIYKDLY
Outline: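 Cells from the PPARg UAS-bla HEK293H line are plated and incubated 5 h at 37C. Compounds in DMSO are pinned in and left 17 h at 37C. LiveBLAzer B/G substrate is then added for 1 h at room temperature before fluorescence is measured.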

[10] = target: Peroxisome proliferator-activated receptor gamma (Homo sapiens) (UniProt P37231); assay: qHTS assay to identify small molecule antagonists of the peroxisome proliferator-activated receptor gamma (PPARg) signaling pathway (AID 743191; calls by dose curve; also: nearly all actives have a fitted effect of over 30% in size)
Outline: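 Beta-lactamase reporter under UAS control in HEK293H PPARg-bla cells; compound treatment 17 h at 37C. Read-out: fluorescence intensity after 1 h room-temperature incubation with LiveBLAzer B/G FRET substrate.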

[11] = qHTS assay to identify small molecule antagonists of the peroxisome proliferator-activated receptor gamma (PPARg) signaling pathway - cell viability counter screen (AID 743194); conditions: Potency: co-treated with 50 nM rosiglitazone unless noted; also: nearly all actives have a fitted effect of over 55% in size
Outline: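 Viability was measured as CellTiter-Glo luminescence in GeneBLAzer PPARg UAS-bla HEK293H cells. These cells had been exposed 17 h at 37 C to compounds together with rosiglitazone at 50 nM final, with the beta-lactamase readout taken in the same wells.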

[12] = qHTS assay for small molecule agonists of the antioxidant response element (ARE) signaling pathway - cell viability counter screen (AID 743203; calls by dose curve; also: nearly all actives have a fitted effect of over 55% in size; also: potency is read from the fitted curve at half-maximal effect)
Outline: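 Cytotoxicity was tested in parallel with the ARE reporter screen. ARE-bla HepG2 cells were exposed to compounds for 16 hrs, and viability was taken from CellTiter-Glo luminescence.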

[13] = qHTS assay for small molecule activators of the heat shock response signaling pathway - cell viability counter screen (AID 743209); also: nearly all actives have a fitted effect of over 50% in size
Outline: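 Cytotoxicity counter screen run in parallel with the HSE beta-lactamase reporter, using the same wells. HeLa HSE-bla cells received compound for 5 h at 37 C; ATP-based CellTiter-Glo luminescence was measured after 30 min at room temperature.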

[14] = qHTS assay for small molecule activators of the heat shock response signaling pathway (AID 743210; active = well fitted activation curve with a large enough effect in the signal ratio in the repeat runs, with a control signal flat, not every such curve was filed as active; the % refers to the signal ratio;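 also: HeLa cells with beta-lactamase reporter driven by heat shock elements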)
Outline: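 Fluorescence from a cleaved B/G FRET substrate (2.5 h, room temp) reports HSE-driven beta-lactamase in HeLa cells treated 5 h at 37 C with DMSO-dissolved compounds.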

[15] = qHTS assay for small molecule agonists of the antioxidant response element (ARE) signaling pathway (AID 743202; active = well fitted activation curve with a large enough effect in the signal ratio in the repeat runs, not every such curve was filed as active; the % refers to the signal ratio; also: potency is read from the fitted curve at half-maximal effect)
Outline: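 Beta-lactamase reporter activity, read as fluorescence intensity, reflects ARE/Nrf2 pathway induction in HepG2 cells after 16 h compound exposure at 37 C; substrate loading was 2 h at room temperature.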

[16] = target: Estrogen receptor (Homo sapiens) (UniProt P03372); assay: qHTS assay to identify small molecule antagonists of the estrogen receptor alpha (ER-alpha) signaling pathway (AID 743069; active = well fitted curve in the direction sought with a large enough effect in the signal ratio in the repeat runs, not every such curve was filed as active; the % refers to the signal ratio)
Estrogen receptor (Homo sapiens), sequence (P03372 whole entry, looked up): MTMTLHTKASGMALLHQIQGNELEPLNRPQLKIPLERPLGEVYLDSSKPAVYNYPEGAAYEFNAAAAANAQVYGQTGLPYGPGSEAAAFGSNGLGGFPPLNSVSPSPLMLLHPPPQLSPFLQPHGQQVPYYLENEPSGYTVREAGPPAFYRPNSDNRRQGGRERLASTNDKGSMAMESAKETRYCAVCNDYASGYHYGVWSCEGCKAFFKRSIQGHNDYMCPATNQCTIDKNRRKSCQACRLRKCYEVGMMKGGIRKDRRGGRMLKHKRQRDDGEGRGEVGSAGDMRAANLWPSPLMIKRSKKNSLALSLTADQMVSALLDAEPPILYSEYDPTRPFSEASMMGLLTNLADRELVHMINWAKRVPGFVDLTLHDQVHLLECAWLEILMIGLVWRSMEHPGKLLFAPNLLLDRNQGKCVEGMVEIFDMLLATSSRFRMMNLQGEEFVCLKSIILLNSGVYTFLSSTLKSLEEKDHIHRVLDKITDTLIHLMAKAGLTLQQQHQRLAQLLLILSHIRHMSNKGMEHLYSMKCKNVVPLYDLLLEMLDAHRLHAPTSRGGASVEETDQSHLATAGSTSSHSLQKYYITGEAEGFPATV
Outline: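 Fluorescence intensity from a beta-lactamase FRET substrate served as the read-out. Cells: HEK293 with stably integrated ER-alpha-UAS-bla reporter. Agonist 17beta-estradiol was co-added with compounds; incubation 18 hr at 37C, substrate 2 hr at room temperature.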

[17] = target: Estrogen receptor (Homo sapiens) (UniProt P03372); assay: qHTS assay to identify small molecule agonists of the estrogen receptor alpha (ER-alpha) signaling pathway (AID 743075; calls by dose curve)
[18] = target: Estrogen receptor (Homo sapiens) (UniProt P03372); assay: qHTS assay to identify small molecule agonists of the estrogen receptor alpha (ER-alpha) signaling pathway using the BG1 cell line (AID 743079); conditions: BG1Luc4E2 cells, ERE-luciferase agonist, 22 h; activation: at 70.3 µM (top of the series) unless noted; also: nearly all actives have a fitted effect of over 20% in size; also: potency is read from the fitted curve at half-maximal effect
[19] = qHTS assay to identify small molecule antagonists of the estrogen receptor alpha (ER-alpha) signaling pathway using the BG1 cell line (AID 743080; calls by dose curve;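 also: BG1 cells stimulated with 17beta-estradiol alongside compound; nearly all actives have a fitted effect of over 25% in size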; also: potency is read from the fitted curve at half-maximal effect)
Outline: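 Luminescence from a 4×ERE-luciferase reporter in BG1-Luc-4E2 cells served as read-out. Cells, pre-cultured 5 days in stripped-serum phenol-red-free medium, were exposed to compound with 17beta-estradiol co-stimulation for 21.5 h at 37 C.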

Measured: Potency

OCc1ccc(Cl)cc1Cl
inactive: [1] | [2] | [3] | [4] | [5] | Aromatase (Homo sapiens) | [6] | [7] | [8] | [9] | [10] | [11] | [12] | [13] | [14]

CC(=O)OCc1ccc2c(c1)OCO2
inactive: [1] | [2] | [3] | [4] | [5] | Aromatase (Homo sapiens) | [6] | [8] | [15] | [12] | [13] | [14]

CC(=O)OC(C)(C)C1CC=C(C)CC1 (configuration not stated)
inactive and 54.5 µM (active): [18]
inactive: [1] | [3] | [16] | [4] | [17] | [19] | [5] | Aromatase (Homo sapiens) | [6] | [7] | [8] | [9] | [10] | [11] | [12] | [13] | [14]

CCCCCCCC(=O)O
inactive: [1] | [2] | [3] | [16] | [4] | [17] | [18] | [19] | [5] | Aromatase (Homo sapiens) | [6] | [8] | [9] | [11] | [15] | [12] | [13] | [14]

CC(COCC(C)OC(=O)c1ccccc1)OC(=O)c1ccccc1 (configuration not stated)
inactive: [1] | [2] | [3] | [4] | [5] | Aromatase (Homo sapiens) | [6] | [8] | [9] | [10] | [11] | [15] | [12] | [13] | [14]

OB(O)O
inactive: [1] | [2] | [3] | [16] | [4] | [17] | [18] | [19] | [5] | Aromatase (Homo sapiens) | [6] | [7] | [8] | [9] | [10] | [12] | [13] | [14]

O=C1OC(=O)c2c(Cl)c(Cl)c(Cl)c(Cl)c21
inactive: [1] | [2] | [3] | [4] | [5] | Aromatase (Homo sapiens) | [6] | [7] | [8] | [9] | [10] | [11] | [15] | [13] | [14]

COc1ccc2cc3[n+](cc2c1OC)CCc1cc2c(cc1-3)OCO2
inactive: [1] | [3] | [17] | Aromatase (Homo sapiens) | [8] | [9] | [11] | [13] | [14]
active: [2] 61.6 µM | [19] 26.6 µM | [15] 2.45 µM and 5.96 µM
inactive and 48.9 µM (active): [6]

CCCCC(CC)COC(=O)c1ccc(C(=O)OCC(CC)CCCC)cc1 (configuration not stated)
inactive: [1] | [2] | [3] | [4] | [5] | Aromatase (Homo sapiens) | [6] | [7] | [8] | [9] | [10] | [11] | [15] | [12] | [13] | [14]

CC(C)=CCC/C(C)=C/C=O
inactive: [1] | [2] | [3] | [16] | [4] | [17] | [18] | [19] | [5] | Aromatase (Homo sapiens) | [6] | [7] | [8] | [9] | [10] | [11] | [15] | [13] | [14]

Nc1cccc(C(F)(F)F)c1
inactive: [1] | [2] | [3] | [16] | [4] | [17] | [18] | [19] | [5] | Aromatase (Homo sapiens) | [6] | [8] | [9] | [11] | [12] | [13] | [14]

CC1(C)C(=O)N(Cl)C(=O)N1Cl
inactive: [1] | [3] | [16] | [4] | [17] | [19] | [5] | Aromatase (Homo sapiens) | [6] | [7] | [8] | [9] | [10] | [11] | [15] | [13] | [14]
77 µM (active) and inactive: [18]

Cc1ccncc1
inactive: [1] | [2] | [3] | [16] | [4] | [17] | [18] | [19] | [5] | Aromatase (Homo sapiens) | [6] | [7] | [8] | [9] | [10] | [11] | [12] | [13] | [14]

CC(CN1c2ccccc2Sc2ccccc21)N(C)C (configuration not stated)
inactive and 61.8 µM (active): Aromatase (Homo sapiens)
active: [1] 23.7 µM and 5.5 µM and 30.6 µM | [2] 26.6 µM and 27.6 µM and 61.1 µM
inactive: [3] | [5] | [6] | [7] | [8] | [9] | [15] | [13] | [14]
68.6 µM (active) and inactive: [12]

CCCOCC(C)O (configuration not stated)
inactive: [1] | [2] | [3] | [4] | [5] | Aromatase (Homo sapiens) | [6] | [8] | [9] | [10] | [11] | [15] | [12] | [13] | [14]

COc1ccc(N)c(OC)c1
inactive: [1] | [2] | [3] | [16] | [4] | [17] | [18] | [19] | [5] | Aromatase (Homo sapiens) | [6] | [8] | [9] | [10] | [12] | [13] | [14]

COC(=O)CCCCC(=O)OC
inactive: [1] | [2] | [3] | [16] | [4] | [17] | [18] | [19] | [5] | Aromatase (Homo sapiens) | [6] | [7] | [8] | [9] | [10] | [15] | [12] | [13] | [14]
